# Screening results deposited in PubChem BioAssay by The Scripps Research Institute Molecular Screening Center.
# The list is not random: actives were taken first. Their share in the collection is about 5.7%.
# ssDAF12 agonist = activators of S. stercoralis DAF-12 nuclear receptor; HEK293 ssDAF-12/GRIP1 lit1-tk-luc reporter, luminescence; % of 3 µM dafachronic acid response; activation, % at 6.8 µM; actives 1% (n = 370,000); AID 652126;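 active means activation above the mean over all tested compounds plus 3 SD, cut at about 0.9% in these data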
# DAX1 inh-1 = inhibitors of human orphan nuclear receptor DAX1 (NR0B1) | P51843 | HEK293 Gal4-DAX1 luciferase reporter, luminescence | inhibition, % at 6.75 µM | actives 0.99% (n = 340,000);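 active means inhibition above the mean over all tested compounds plus 3 SD, cut at about 4.2% in these data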;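 further: inhibition shows as a rise in luminescence from relieved DAX1 repression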
# hcDAF12 agonist = H. contortus DAF-12 activation, primary screen; activation, % at 6.8 µM; HEK293 hcDAF-12 lit1-tk-luc reporter, luminescence; 0% DMSO, 100% Δ7-dafachronic acid; actives 1.4% (n = 370,000);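 active means activation above the mean of all tested compounds plus 3 SD, cut at about 5.5% in these data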
# hgDAF-12 ag = agonists of H. glycines DAF-12 nuclear receptor; HEK293 GAL4-hgDAF12 UAS-luciferase reporter, agonist luminescence; normalized to butyrate control; activation, % at 6.8 µM; actives 1.8% (n = 370,000); AID 687014;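 active means activation above a cutoff set at the mean of all screened compounds plus 3 SD, cut at about 10% in these data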
# AHR act = activates the human aryl hydrocarbon receptor; activation, % at 5 µM; AID 2796; P35869; AHR-responsive luciferase reporter cells, luminescence; actives 2.5% (n = 320,000); in the data active means activation above about 47%
# Target sequence (P35869 whole entry, looked up): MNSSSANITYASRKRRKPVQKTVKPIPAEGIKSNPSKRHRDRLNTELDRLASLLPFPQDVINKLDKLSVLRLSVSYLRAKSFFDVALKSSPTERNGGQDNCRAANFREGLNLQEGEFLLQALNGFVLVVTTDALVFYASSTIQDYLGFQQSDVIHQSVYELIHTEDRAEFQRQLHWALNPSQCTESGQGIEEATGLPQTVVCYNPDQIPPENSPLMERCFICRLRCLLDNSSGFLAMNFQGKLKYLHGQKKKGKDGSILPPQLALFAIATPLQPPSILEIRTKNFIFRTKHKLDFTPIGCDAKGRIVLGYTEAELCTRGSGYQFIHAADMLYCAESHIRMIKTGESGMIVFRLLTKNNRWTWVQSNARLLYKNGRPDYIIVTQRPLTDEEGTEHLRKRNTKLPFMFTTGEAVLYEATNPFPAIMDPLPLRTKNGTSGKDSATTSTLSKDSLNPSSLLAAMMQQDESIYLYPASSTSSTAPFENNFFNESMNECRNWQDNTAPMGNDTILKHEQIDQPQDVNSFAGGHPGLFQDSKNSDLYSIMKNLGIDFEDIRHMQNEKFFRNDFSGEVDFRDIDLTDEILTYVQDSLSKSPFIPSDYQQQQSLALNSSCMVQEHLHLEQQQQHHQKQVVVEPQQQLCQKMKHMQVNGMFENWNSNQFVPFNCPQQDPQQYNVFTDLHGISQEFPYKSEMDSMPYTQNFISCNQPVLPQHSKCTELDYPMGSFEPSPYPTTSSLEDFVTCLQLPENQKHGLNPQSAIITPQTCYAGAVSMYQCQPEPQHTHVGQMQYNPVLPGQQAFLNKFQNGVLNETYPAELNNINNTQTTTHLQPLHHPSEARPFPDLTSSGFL
# DAX1 inh-2 = DAX1 (NR0B1) inhibition, primary screen. actives 1.1% (n = 370,000). HEK293T StAR-luciferase reporter, SF-1/DAX-1 repression relief. inhibition, % at 6.8 µM. AID 652010;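 active means inhibition above the mean over all tested compounds plus 3 SD, cut at about 3.6% in these data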;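 further: higher inhibition means more luminescence from relief of DAX-1 repression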
# Hits are given with their value; i = inactive; nt = no result shown.
SMILES,ssDAF12 agonist,DAX1 inh-1,hcDAF12 agonist,hgDAF-12 ag,AHR act,DAX1 inh-2
COc1cc(OC)cc(C(=O)NC(=S)Nc2cccnc2)c1,i,i,i,i,i,i
COC(=O)CSc1nc2ccccn2c(=O)c1C=O,1.5,i,6.3,i,i,i
Fc1ccc(-c2nc3c(Cl)cc(C(F)(F)F)cn3c2Cc2ccccc2)cc1,i,nt,i,i,nt,i
O=C(Nc1ccc(S(=O)(=O)Nc2ccccc2F)cc1)N1CCCCC1,i,i,i,i,i,i
COC(=O)[C@]12C[C@H](CC(=O)N3CCC(c4ccccc4)CC3)C(=O)N(Cc3cccc4ccccc34)C1=C[C@H](C(C)(C)C)O[C@@H]2C,i,nt,i,i,nt,i
COc1ccc(CN2CCNC(=O)C2CC(=O)NCC(C)(C)N2CCOCC2)cc1C (stereo not drawn),i,i,i,i,61.0,i
Cc1ccc(C)c(CSc2nc3[nH]ncc3c(=O)[nH]2)c1,i,i,i,i,48,i
COc1ccccc1Cn1c(/C=C/c2ccccc2)nc2ccccc21,i,i,i,i,64,i
O=C(Nc1cccc(-c2cn3cccnc3n2)c1)c1ccc(Br)o1,i,i,i,i,72,i
COc1ccc(C2CC(c3ccccc3)=NN2c2ccc(N)cc2)cc1 (stereo not drawn),i,i,i,11,i,i
COc1ccccc1/C=C/C(=O)N1CCOCC1,i,i,i,i,i,i
O=c1c2cc([N+](=O)[O-])ccc2sn1-c1ccccc1,i,i,i,i,nt,i
CSc1nc2c(c(=O)[nH]1)C(c1ccncc1)C(C(=O)OC(C)C)=C(C)N2 (stereo not drawn),i,i,i,i,51.3,i
O=c1c2c(-c3ccccc3)csc2nc2n1CCC2,i,i,i,i,i,i
Cc1cc(C(=O)OCC(=O)NCc2ccccc2)c(C)o1,i,i,i,i,i,i
COc1cc([N+](=O)[O-])ccc1NC(=O)c1cccc(NC(=O)C(C)C)c1,i,i,i,i,47,i
CCN(CC(=O)Nc1ccccc1C(F)(F)F)C(=O)c1ccc(N2CCCC2=O)cc1,i,i,i,i,i,i
CCN(CCc1ccccc1)c1ccc2c(c1)C1CC2CCN1C(=O)OCc1ccccc1 (stereo not drawn),1.6,i,i,i,nt,i
CN=Cc1sc2ccccc2c1O,i,i,i,i,i,i
COc1ccc(N2CCN(CCCNC(=S)Nc3c(C)cccc3C)CC2)cc1,i,5.6,i,i,i,i
O=C(COC(=O)c1nc(Cl)ccc1Cl)Nc1ccc(Cl)cn1,1.0,i,5.7,i,i,i
O=c1oc(-c2ccccc2NS(=O)(=O)c2ccc3ccccc3c2)nc2ccccc12,i,i,i,i,i,i
CSc1ccc(C2N=C(c3ccccc3)NO2)cc1 (stereo not drawn),nt,i,nt,nt,58.3,nt
Cc1cc2ncc(-c3ccc(Cl)cc3)cn2n1,i,i,i,11,i,3.7
O=C(Nc1cccnc1)C1OCCc2ccccc21 (stereo not drawn),i,i,i,i,i,i
SMILES,ssDAF12 agonist,DAX1 inh-1,hcDAF12 agonist,hgDAF-12 ag,AHR act,DAX1 inh-2
O=C(NCCc1ccc(C(F)(F)F)cc1)C1CCC(=O)N(CCCN2CCCC2=O)C1 (stereo not drawn),i,i,i,i,i,i
COc1ccc(-c2nnc(SCC(=O)N3CCN(c4ccccc4)CC3)o2)cc1OC,i,6.2,i,i,i,i
Nc1c(C(=O)c2ccccc2)sc2c1c(=O)[nH]c(=O)n2-c1ccccc1,i,i,i,i,i,i
Cc1cc(C(=O)N/N=C/c2cccnc2)n[nH]1,i,i,i,i,i,i
Cc1ccc2nc(C)c(C(=O)N/N=C/c3cccs3)n2c1,i,i,i,12.0,i,i
COc1cc(C(=O)O/N=C(\N)c2ccc([N+](=O)[O-])cc2)cc(OC)c1OC,i,i,i,i,i,i
